Among all 5,500 compounds or so, about 2,000 (36%) were called active. Another 18% or so got no clear call; they are omitted. The list shows a part of the results. A number with no mark means an inactive call. No stated cut-off is given here; in the data, active means normalized growth mostly below about 0.91 (no sharp cut-off); inconclusive means no clear call, values can overlap the other calls; inactive means mostly above about 0.92.
Experiment: chemical genetic growth profiling, strain panel (AID 1159580);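 further: tested at 20 µM; growth read once vehicle control cultures reached saturation at 30 °C; 1 = growth at the plate median or of vehicle wells; lower values mean less growth of the strain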
Conditions: growth OD

O=C(O[C@@H]1Cc2c(O)cc(O)cc2O[C@@H]1c1cc(O)c(O)c(O)c1-c1c([C@H]2Oc3cc(O)cc(O)c3C[C@H]2O)cc(O)c(O)c1O)c1cc(O)c(O)c(O)c1
normalized growth (S. cerevisiae deletion strains, locus YJL187C, strain SWE1 (second series), hits give low values): 0.0786 (active) | normalized growth (S. cerevisiae deletion strains, locus YJL187C, strain SWE1, hits give low values): 0.981 | normalized growth (S. cerevisiae deletion strains, locus YKL009W, strain mrt4, hits give low values): 1.08 | normalized growth (S. cerevisiae deletion strains, locus YKL068W, hits give low values): 1.03 | normalized growth (S. cerevisiae deletion strains, locus YKL085W, strain MDH1 (second series), hits give low values): 0.994 | normalized growth (S. cerevisiae deletion strains, locus YKL085W, strain MDH1, hits give low values): 0.994 | normalized growth (S. cerevisiae deletion strains, locus YKL160W, strain elf1, hits give low values): 0.968 | normalized growth (S. cerevisiae deletion strains, locus YKL190W, strain CNB1, hits give low values): 0.0679 (active) | normalized growth (S. cerevisiae deletion strains, locus YKR001C, strain vps1, hits give low values): 0.487 (active) | normalized growth (S. cerevisiae deletion strains, locus YKR026C, strain gcn3, hits give low values): 1.03 | normalized growth (S. cerevisiae deletion strains, locus YKR091W, strain srl3, hits give low values): 1.02 | normalized growth (S. cerevisiae deletion strains, locus YLL001W, strain dnm1, hits give low values): 0.986 | normalized growth (S. cerevisiae deletion strains, locus YLL026W, hits give low values): 1.03 | normalized growth (S. cerevisiae deletion strains, locus YLL041C, strain sdh2, hits give low values): 1.04 | normalized growth (S. cerevisiae deletion strains, locus YLR027C, strain aat2, hits give low values): 1 | normalized growth (S. cerevisiae deletion strains, locus YLR039C, strain RIC1, hits give low values): 0.136 (active) | normalized growth (S. cerevisiae deletion strains, locus YLR058C, strain SHM2, hits give low values): 0.0917 (active) | normalized growth (S. cerevisiae deletion strains, locus YLR102C, strain apc9, hits give low values): 0.885 (active) | normalized growth (S. cerevisiae deletion strains, locus YLR221C, strain rsa3, hits give low values): 0.989 | normalized growth (S. cerevisiae deletion strains, locus YLR258W, strain gsy2, hits give low values): 1.02 | normalized growth (S. cerevisiae deletion strains, locus YLR262C, strain YPT6 (second series), hits give low values): 0.89 | normalized growth (S. cerevisiae deletion strains, locus YLR262C, strain YPT6, hits give low values): 0.222 (active) | normalized growth (S. cerevisiae deletion strains, locus YLR268W, strain sec22, hits give low values): 0.225 (active) | normalized growth (S. cerevisiae deletion strains, locus YLR320W, strain mms22, hits give low values): 1.01 | normalized growth (S. cerevisiae deletion strains, locus YLR330W, strain CHS5, hits give low values): 0.488 (active) | normalized growth (S. cerevisiae deletion strains, locus YLR342W, strain FKS1, hits give low values): 0.957 | normalized growth (S. cerevisiae deletion strains, locus YLR357W, strain rsc2, hits give low values): 0.9 | normalized growth (S. cerevisiae deletion strains, locus YLR370C, strain arc18, hits give low values): 1 | normalized growth (S. cerevisiae deletion strains, locus YLR371W, strain rom2, hits give low values): 0.667 (active) | normalized growth (S. cerevisiae deletion strains, locus YLR384C, strain iki3, hits give low values): 1.02 | normalized growth (S. cerevisiae deletion strains, locus YLR418C, strain cdc73, hits give low values): 0.238 (active) | normalized growth (S. cerevisiae deletion strains, locus YML016C, strain PPZ1, hits give low values): 0.0734 (active) | normalized growth (S. cerevisiae deletion strains, locus YML032C, strain rad52, hits give low values): 0.808 (active) | normalized growth (S. cerevisiae deletion strains, locus YML120C, strain ndi1, hits give low values): 1 | normalized growth (S. cerevisiae deletion strains, locus YML124C, strain tub3, hits give low values): 0.733 (active) | normalized growth (S. cerevisiae deletion strains, locus YMR058W, strain fet3, hits give low values): 0.455 (active) | normalized growth (S. cerevisiae deletion strains, locus YMR078C, strain ctf18, hits give low values): 0.927 | normalized growth (S. cerevisiae deletion strains, locus YMR125W, strain sto1, hits give low values): 1.04 | normalized growth (S. cerevisiae deletion strains, locus YMR129W, hits give low values): 1.02 | normalized growth (S. cerevisiae deletion strains, locus YMR205C, strain PFK2, hits give low values): 0.978 | normalized growth (S. cerevisiae deletion strains, locus YMR223W, strain ubp8, hits give low values): 0.571 (active) | normalized growth (S. cerevisiae deletion strains, locus YMR231W, strain pep5, hits give low values): 0.942 | normalized growth (S. cerevisiae deletion strains, locus YMR263W, strain SAP30, hits give low values): 0.386 (active) | normalized growth (S. cerevisiae deletion strains, locus YMR307W, strain GAS1, hits give low values): 0.343 (active) | normalized growth (S. cerevisiae deletion strains, locus YNL067W, strain RPL9B, hits give low values): 0.138 (active) | normalized growth (S. cerevisiae deletion strains, locus YNL071W, strain lat1, hits give low values): 1.02 | normalized growth (S. cerevisiae deletion strains, locus YNL128W, strain TEP1, hits give low values): 0.0913 (active) | normalized growth (S. cerevisiae deletion strains, locus YNL153C, strain GIM3, hits give low values): 0.201 (active) | normalized growth (S. cerevisiae deletion strains, locus YNL209W, strain ssb2, hits give low values): 0.822 (active) | normalized growth (S. cerevisiae deletion strains, locus YNL233W, strain BNI4, hits give low values): 0.299 (active) | normalized growth (S. cerevisiae deletion strains, locus YNL248C, strain rpa49, hits give low values): 1.02 | normalized growth (S. cerevisiae deletion strains, locus YNL250W, strain rad50, hits give low values): 0.963 | normalized growth (S. cerevisiae deletion strains, locus YNL271C, strain bni1, hits give low values): 0.974 | normalized growth (S. cerevisiae deletion strains, locus YNL298W, strain CLA4, hits give low values): 1 | normalized growth (S. cerevisiae deletion strains, locus YNL307C, strain MCK1, hits give low values): 0.831 (active) | normalized growth (S. cerevisiae deletion strains, locus YNL322C, strain KRE1 (second series), hits give low values): 1.03 | normalized growth (S. cerevisiae deletion strains, locus YNR049C, strain mso1, hits give low values): 1.03 | normalized growth (S. cerevisiae deletion strains, locus YNR052C, strain pop2, hits give low values): 0.246 (active) | normalized growth (S. cerevisiae deletion strains, locus YOL006C, strain TOP1, hits give low values): 0.168 (active) | normalized growth (S. cerevisiae deletion strains, locus YOL012C, strain htz1): 0.228 | normalized growth (S. cerevisiae deletion strains, locus YOL147C, strain pex11, hits give low values): 0.662 (active) | normalized growth (S. cerevisiae deletion strains, locus YOR001W, strain rrp6, hits give low values): 0.981 | normalized growth (S. cerevisiae deletion strains, locus YOR061W, strain CKA2, hits give low values): 0.163 (active) | normalized growth (S. cerevisiae deletion strains, locus YOR069W, strain VPS5, hits give low values): 0.128 (active) | normalized growth (S. cerevisiae deletion strains, locus YOR070C, strain gyp1, hits give low values): 0.972 | normalized growth (S. cerevisiae deletion strains, locus YOR080W, strain dia2, hits give low values): 1.02 | normalized growth (S. cerevisiae deletion strains, locus YOR083W, strain WHI5, hits give low values): 0.937 | normalized growth (S. cerevisiae deletion strains, locus YOR106W, strain vam3, hits give low values): 0.817 (active) | normalized growth (S. cerevisiae deletion strains, locus YOR136W, strain idh2, hits give low values): 0.645 (active) | normalized growth (S. cerevisiae deletion strains, locus YOR144C, strain elg1, hits give low values): 0.774 (active) | normalized growth (S. cerevisiae deletion strains, locus YOR184W, strain ser1, hits give low values): 0.346 (active) | normalized growth (S. cerevisiae deletion strains, locus YOR265W, strain rbl2, hits give low values): 0.984 | normalized growth (S. cerevisiae deletion strains, locus YOR270C, strain vph1, hits give low values): 0.977 | normalized growth (S. cerevisiae deletion strains, locus YOR290C, strain snf2, hits give low values): 0.989 | normalized growth (S. cerevisiae deletion strains, locus YOR316C, strain cot1, hits give low values): 0.863 (active) | normalized growth (S. cerevisiae deletion strains, locus YPL051W, strain arl3, hits give low values): 0.822 (active) | normalized growth (S. cerevisiae deletion strains, locus YPL078C, strain atp4, hits give low values): 0.99 | normalized growth (S. cerevisiae deletion strains, locus YPL106C, strain sse1, hits give low values): 0.941 | normalized growth (S. cerevisiae deletion strains, locus YPL240C, strain hsp82, hits give low values): 1 | normalized growth (S. cerevisiae deletion strains, locus YPR119W, strain clb2, hits give low values): 0.981 | normalized growth (S. cerevisiae deletion strains, locus YPR141C, strain kar3, hits give low values): 0.988 | normalized growth (S. cerevisiae deletion strains, locus YPR163C, strain tif3, hits give low values): 0.756 (active) | normalized growth (S. cerevisiae deletion strains, locus YPR167C, strain met16, hits give low values): 0.785 (active) | normalized growth (S. cerevisiae deletion strains, strain wtn01, hits give low values): 0.335 (active) | normalized growth (S. cerevisiae strains, strain wild type, hits give low values): 0.0644 (active)

— PubChem BioAssay AID1159580 (chemical genetic matrix, 2015)
